Assay results taken from PubChem BioAssay.
Results filed as inconclusive are left out.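 How the source made its calls, unless noted: active means percent response above a set limit, the screen-wide mean plus 3 SD (cut at about 130% in these data); inactive means the rest.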

Assay: modulators of MEP2-GFP levels in yeast, primary screen, S. cerevisiae, multiplex flow cytometry (AID 1867;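 active means GFP response, as percent of the DMSO control, above the screen-wide mean plus 3 SD, about 139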;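 further: median GFP channel fluorescence of barcode-gated MEP2-GFP cells measured by flow cytometry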)
Conditions: S. cerevisiae MEP2-GFP strain, 3 h, at 10 µM, stronger effect = higher value, 100% means same as DMSO wells

GFP response vs DMSO, inactive:
Cn1cc(C2N3CC4(C)CN2CC(C)(C3)C4=O)c2ccccc21 (stereo not drawn) 107%
Cc1ccc2nc(NC3=NC(CC(=O)O)C(=O)N3)nc(C)c2c1 (stereo not drawn) 100%
Cc1ccc(C2CC(=O)C(C=NCCN3CCN(CC(=O)Nc4cc(C)cc(C)c4)CC3)=C(O)C2)cc1 (stereo not drawn) 103%
NC(N)=NC(=O)Cc1c(Cl)cccc1Cl 110%
O=C(CCSc1ccccc1)N1CCCC1 109%
O=C(Nc1ccc(F)c([N+](=O)[O-])c1)c1ccc2c(c1)OCCO2 103%
Nc1ccc2cn[nH]c2c1 97.7%
CCN(CC)CC#CCOC(=O)C(O)(c1ccccc1)C1CCCCC1 (stereo not drawn) 132%
CC(C)CN1CCN(Cc2ccc(C#CC(C)(C)O)cc2)CC1CCO (stereo not drawn) 132%
Cc1ccccc1NC(=O)NCCc1c[nH]c2ccccc12 107%
C#CCN1C(=O)C(O)(c2c(C)[nH]c3ccccc23)c2ccccc21 (stereo not drawn) 106%
Cc1ccc(S(=O)(=O)N2CCC(C(=O)N[C@@H](C)C(=O)NC3CCS(=O)(=O)C3)CC2)cc1 (stereo partly drawn) 96.6%
CCNC(=O)c1c(N)sc2c1CCCCC2 96.3%
COc1ccccc1C(=O)Oc1ccc2c(c1)O/C(=C\c1ccncc1)C2=O 105%

Assay: modulators of CIT2-GFP expression in yeast, primary screen, S. cerevisiae, GFP fusion, multiplex flow cytometry (AID 1870);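 further: barcoded CIT2-GFP strain pooled with four other GFP strains with rapamycin as positive control; median GFP fluorescence per well over plate mean of DMSO wells so 100% = DMSO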
Conditions: 3 h, at 10 µM, stronger effect = higher value

Percent response of DMSO control, inactive:
Fc1ccc(-n2cc(CNCCc3ccccn3)c(-c3ccccc3Cl)n2)cc1 97.7%
CO[C@@]1(NC(=O)Cc2cccs2)C(=O)N2C(C(=O)O)=C(COC(N)=O)CS[C@@H]21 111%
N#CCC(N)=C(C#N)C#N 111%
O=C(OCCN1CCOCC1)c1cccs1 113%
CC(=O)c1cc2c(cc1NC(=O)c1ccco1)OCCO2 109%
CC(C)NS(=O)(=O)c1ccc(OCC(=O)Nc2cccc(F)c2)cc1 106%
COc1ccc2[nH]c(CN3CCN(CC(C)C)C(CCO)C3)c(C)c2c1 (stereo not drawn) 94.8%
Cc1ccsc1C1NC(=O)c2ccccc2N1 (stereo not drawn) 94.8%
Fc1ccc(NC(=S)Nc2ccccc2Cl)cc1 106%
CCN1C(=O)C(CC(=O)Nc2ccc(F)cc2)N(Cc2ccco2)C1=S (stereo not drawn) 95.1%
Cc1ccc2c(c1C)NC(C(=O)O)C1CC=CC21 (stereo not drawn) 105%
c1cc(-c2ccncc2)ccn1 106%
NS(=O)(=O)c1ccc(CCNC(=O)C2CCCN2C(=O)OCc2ccccc2)cc1 (stereo not drawn) 112%
CC(C)CN1CCN(Cc2cccn2-c2ccccn2)CC1CCO (stereo not drawn) 103%
CC(C)COCC(CN(Cc1ccccc1)c1ccccc1)N1CCCC1 (stereo not drawn) 104%
CS(=O)(=O)NCc1ccc(C(=O)NCc2ccccc2)cc1 100%
COc1cc(NC(=S)NN2CCN(C)CC2)cc(OC)c1OC 116%
CC(=O)[C@@H]1[C@@H](C(=O)c2ccc(C)cc2)[C@]2(C(=O)Nc3ccccc32)[C@H]2C=Cc3cc(F)ccc3N12 90.1%
COC(=O)c1ccc(NC(=O)c2ccccc2SC)cc1 102%
O=C(Nc1nc2ccccc2s1)c1ccc(F)cc1 102%
CC(=O)N1c2ccccc2C(C)=CC1(C)C 98.3%
CCC(=O)Oc1ccc(C(=O)Nc2ccc([N+](=O)[O-])cc2)cc1 90%
C[C@]12CC[C@@H]3c4ccc(O)cc4CC[C@H]3[C@@H]1CC[C@@H]2O 98.2%
C=CCNc1nc2c(c(=O)n(C)c(=O)n2C)n1CC(=C)C 101%
COc1ccc(CN2CCCCC2C(=O)Nc2ccc(OC)c(OCC(C)C)c2)cc1OC (stereo not drawn) 101%
Cn1cc(C2N3CC4(C)CN2CC(C)(C3)C4=O)c2ccccc21 (stereo not drawn) 98.9%
Cc1ccc2nc(NC3=NC(CC(=O)O)C(=O)N3)nc(C)c2c1 (stereo not drawn) 106%
Cc1ccc(C2CC(=O)C(C=NCCN3CCN(CC(=O)Nc4cc(C)cc(C)c4)CC3)=C(O)C2)cc1 (stereo not drawn) 97.6%
NC(N)=NC(=O)Cc1c(Cl)cccc1Cl 97.8%
O=C(CCSc1ccccc1)N1CCCC1 104%
O=C(Nc1ccc(F)c([N+](=O)[O-])c1)c1ccc2c(c1)OCCO2 104%
Nc1ccc2cn[nH]c2c1 98.6%
CCN(CC)CC#CCOC(=O)C(O)(c1ccccc1)C1CCCCC1 (stereo not drawn) 110%
CC(C)CN1CCN(Cc2ccc(C#CC(C)(C)O)cc2)CC1CCO (stereo not drawn) 102%
Cc1ccccc1NC(=O)NCCc1c[nH]c2ccccc12 101%
C#CCN1C(=O)C(O)(c2c(C)[nH]c3ccccc23)c2ccccc21 (stereo not drawn) 96%
Cc1ccc(S(=O)(=O)N2CCC(C(=O)N[C@@H](C)C(=O)NC3CCS(=O)(=O)C3)CC2)cc1 (stereo partly drawn) 106%
CCNC(=O)c1c(N)sc2c1CCCCC2 101%
COc1ccccc1C(=O)Oc1ccc2c(c1)O/C(=C\c1ccncc1)C2=O 97.7%
